ELG1 DNA repair: inhibitors of ELG1-dependent DNA repair in HEK293T cells; HEK293T ELG1-luciferase reporter, luminescence, 16 h; DNA damage induced by 5-fluorouridine; Potency, µM (doses to about 46.1 µM), most hits filed as inhibitors; actives 2.3% (n = 330,000); AID 504467; note: nearly all actives have a fitted effect of over 55% in size
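Overnight (16 hr) co-exposure of 2,000 cells/well to 5-fluorouridine and compound at 37 °C preceded detection. Luciferase was quantified via ONE-Glo luminescence; loss of signal denotes inhibition.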
BRCA1 expr act: activators of BRCA1 expression; actives 1.1% (n = 380,000); MCF7-BRCA1-FFLuc reporter, luminescence, 48 h; response scale: scaled: vehicle 0%, 10 µM genistein 100%; Potency, µM (doses to about 46.1 µM), usual class: activators; note: nearly all actives have a fitted effect of over 80% in size
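Compounds are tested at multiple concentrations on MCF7 BRCA1-luciferase reporter cells seeded at 2000 per well; after 48 h, a single luminescence end-point is taken and curves fitted to the normalized data.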
Nrf2 activator: activators of Nrf2 (ARE) signaling. actives 0.31% (n = 410,000). Potency, µM (highest dose often 46.1 µM), usual class: activators. AREc32 ARE-luciferase reporter (MCF7-derived line), luminescence, 24 h; note: nearly all actives have a fitted effect of over 65% in size
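ARE-driven firefly luciferase activity in AREc32 cells measured after a 24 hr compound exposure at 37 deg C, using Steady-Glo reagent and a 30 min room-temperature hold.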
IL-2 act: IL-2 activation; AID 652025; activation, % (series mostly up to about 46 µM); actives 0.065% (n = 360,000); IL-2 activation reporter assay, cell-based qHTS; stimulated with anti-CD3/CD4/CD28 beads; in transgenic mouse T cells; in the data active = activation above about 50%; inconclusive = mostly about 30% to 49%
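Readout is EGFP and DsRed signal by fluorescent plate cytometry after 18 h at 37 degrees C. Transgenic mouse T cells (750/well) received compound for 60 min before bead stimulation (anti-CD3, anti-CD4, anti-CD28); memory T cells served as non-tolerant control.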
Numbers stand for hits; – = inactive; ? = inconclusive; · = not tested or not shown; [ ] = remark or other dose. An excerpt weighted towards active compounds, which were near 3.1% of everything screened. Unless noted, calls come from the whole dose curve; as a rule, active = well fitted curve in the direction sought with a large enough effect; inconclusive = small, poorly fitted or top-dose-only effect, or another doubt; inactive = no such curve, though single readings can be large; an effect the other way counts as inactive or inconclusive.

SMILES | ELG1 DNA repair | BRCA1 expr act | Nrf2 activator | IL-2 act
Nc1n[nH]c2c1C1(CCCCC1)Cc1ccccc1-2 | – | – | – | –
CN(C)c1ccc(CNC(=O)c2cccn2-c2nnc(N3CCCCC3)s2)cc1 | · | – | – | ·
Cc1ccc(NC(=O)Nc2ccc3c(c2)nnn3C)cc1C | ? | 2.8µM | – | –
CCCNC(=O)Cn1c(SCc2ccccc2C)nc2ccncc21 | · | – | · | ·
COC(=O)c1ccccc1NC(=O)CN1CCC(n2nnc3cc(C(F)(F)F)ccc32)CC1 | ? | – | – | –
CC1=C(C(N)=O)C(c2ccc(C)cc2)n2nc(SCc3ccccc3F)nc2N1 (stereo unspecified) | · | – | – | ·
Cc1c(NS(=O)(=O)c2cccs2)cccc1-c1nc2cccnc2s1 | ? | – | – | –
COc1ccc(-c2nc(CNS(=O)(=O)c3cc(OC)ccc3OC)cs2)cc1 | 16µM | – | – | –
O=C(Nc1ccc(-c2ccc([N+](=O)[O-])cc2)cc1)c1ccccc1F | ? | – | – | –
COCC(C)OC(=O)C(C#N)c1nc2ccccc2nc1N1CCN(Cc2ccccc2)CC1 (stereo unspecified) | 21µM | – | – | –
Cc1nnc(NC(=O)c2ccccc2)s1 | · | · | – | ·
O=C(/C=C/c1cccc2ccccc12)NCCC1=CCCCC1 | ? | 11µM | – | –
COCCCNc1c2c3c(cccc3[nH]c1=O)C(=O)c1ccccc1-2 | 12µM | – | – | –
COc1ccc(-n2nc3cc(C)c(NC(=O)c4ccc(-c5ccc(Cl)cc5)o4)cc3n2)cc1 | · | · | – | ·
O=[N+]([O-])c1ccc(/C=N/N=C/c2ccc([N+](=O)[O-])o2)o1 | ? | – | 4µM | –
Cc1ccc(CNC(=O)c2oc3ccc(S(=O)(=O)N4CCC(C)CC4)cc3c2C)cc1 | · | · | – | ·
N/C(Cc1cccs1)=N\OC(=O)COc1ccccc1Cl | ? | 13µM | – | –
COC(=O)Cc1c(C)c2ccc3c(c2oc1=O)CN(Cc1ccc(Cl)cc1)CO3 | · | · | – | ·
O=C(NCc1cccs1)c1ccc2c(c1)N(Cc1ccccc1Cl)C(=O)c1ccccc1S2 | · | · | – | ·
O=C(c1ccco1)N1CCN(c2ccc(N3CCCCC3)nn2)CC1 | ? | 10µM | – | –
COC(=O)c1ccc(Oc2nc(Nc3ccc(C)c(C)c3)nc(N(C)C)n2)cc1 | 20.6µM | – | – | –
CCOC(=O)CC(=O)Nc1ccc(C(=O)OCC)cc1 | – | – | – | –
CCC(=O)NC(c1ccc(C)cc1)c1cc(Cl)c2cccnc2c1O (stereo unspecified) | 3.7µM | – | – | –
C/C(=C\c1ccccc1F)C(=O)c1c(C)cc(C)[nH]c1=O | – | – | – | –
Cc1cccc(NC(=O)CCN2CCN(c3ccccc3F)CC2)c1 | · | · | – | ·
SMILES | ELG1 DNA repair | BRCA1 expr act | Nrf2 activator | IL-2 act
COc1ccc(-c2nc(CCNC(=O)c3cccs3)cs2)cc1 | 20.6µM | – | – | –
Cc1csc(NC(=O)c2cc(-c3ccco3)nc3ccccc23)n1 | 21µM | – | 4µM | –
CCOC(=O)c1ccc(NC(=S)Nc2ccc(C)cc2)cc1 | ? | 13µM | – | –
CC(C)CCn1c(Oc2ccc(Cl)cc2)nc2c1c(=O)n(C)c(=O)n2C | 21µM | – | – | –
CCN(CC)c1ccc2nc3ccc(N)cc3[n+](-c3ccccc3)c2c1 | ? | – | – | –
COc1ccc(CCNc2c(C)c(C)nc3ncnn23)cc1 | – | – | – | –
Cc1ccc(Nc2nc(N/N=C/c3c[nH]c4ccccc34)nc(N3CCOCC3)n2)cc1 | 16µM | – | – | –
N#CCSc1nc(-c2ccccc2)nc2ccccc12 | ? | – | –[9.22 µM] | –
O=C(CSCc1ccccc1F)NCc1ccccc1 | ? | 7.1µM | – | –
Cc1ccc(C2=N/C(=C\c3cccs3)C(=O)N2Nc2ccccc2)cc1 | 15µM | – | – | –
COc1ccc(-c2nnn(CC(=O)N(Cc3cccs3)C(C)C(=O)NC3CCCC3)n2)cc1OC (stereo unspecified) | ? | – | – | –
Cc1ccccc1C(=O)Nc1cccc(NC(=O)c2ccc(-c3ccc(Br)cc3)o2)c1 | 9.2µM | – | – | –
COc1ccc(Cl)cc1NS(=O)(=O)c1cccc2cccnc12 | – | – | 12.6µM | –
Cc1cccc(Oc2nc3c(c(=O)n(C)c(=O)n3C)n2C)c1 | ? | – | – | –
C/C(Cl)=C\Cn1c(Nc2ccccc2)nc2c1c(=O)n(C)c(=O)n2C | 11µM | – | – | –
O=C(Nc1cc(S(=O)(=O)N2CCOCC2)ccc1N1CCOCC1)c1ccc([N+](=O)[O-])s1 | 20.6µM | – | – | –
COc1ccccc1OC(C)C(=O)Nc1c(C(=O)c2ccc(Cl)cc2)oc2ccccc12 (stereo unspecified) | · | – | – | ·
CS/C(N)=N/N=C/c1ccc([N+](=O)[O-])cc1 | ? | 11µM | – | –
O=C(Nc1cc(S(=O)(=O)N2CCOCC2)ccc1N1CCOCC1)c1ccccc1[N+](=O)[O-] | – | – | – | –
COc1ccc(C(C(=O)NCc2ccccc2)N(Cc2ccco2)C(=O)c2snc(C(N)=O)c2N)cc1OC (stereo unspecified) | 15µM | – | – | –
CCOC(=O)c1sc(NC(=O)c2ccc(Cl)s2)cc1C | ? | 4.47µM | – | –
Cc1ccc(C)c(Nc2c([N+](=O)[O-])c(=O)oc3ccccc23)c1 | 20.6µM | – | – | –
CCN(CC)CCCN(C(=O)c1cccs1)c1nc(-c2ccc(OC)cc2)cs1 | – | – | – | –
O=C(Nc1ccccc1O)c1ccc(NS(=O)(=O)c2cccc3cccnc23)cc1 | ? | – | 11µM | –
O=C(Nc1ccccc1)N1CCN(c2ccc(C(F)(F)F)cn2)CC1 | 20.6µM | – | – | –
SMILES | ELG1 DNA repair | BRCA1 expr act | Nrf2 activator | IL-2 act
CN(C)c1ccc(/C=C(\C#N)c2ccccc2)cc1 | ? | 2.8µM | – | –
O=S1(=O)Nc2c(ccc3cccnc23)-c2ccccc21 | ? | – | 7.1µM | –
O=C(COC(=O)C1CC1)Nc1ccc(N=Nc2ccccc2)cc1 | ? | 2.5µM | – | –
Cc1nnc(NCc2ccccc2)c2c1nnn2Cc1ccccc1Cl | · | · | – | ·
CCOc1cc(N2CCOCC2)c(OCC)cc1NC(=O)Cc1cccc2ccccc12 | 18µM | – | – | –
O=C(N/C(C(=O)N1CCOCC1)=C(\Sc1ncccn1)c1ccccc1)c1ccccc1 | 23µM | – | – | –
COCC(=O)n1nc(NCc2ccc(OC)cc2)nc1NCc1ccc(OC)cc1 | – | – | – | –
Cc1ccc(NC(=O)CCc2c(C)nn(-c3ccc(N4CCCCC4)nn3)c2C)cc1F | ? | 3.2µM | – | –
C1=Cc2ccccc2/C1=C/c1ccc2c(c1)OCO2 | · | – | · | ·

Bioassay records as filed in PubChem BioAssay.
